Assay results as given in PubChem BioAssay (NCI).
The panel holds about 83,000 compounds, 20% with a hit somewhere; the sample as a whole holds those more often.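 For each line, cells grew in 96-well plates with the test compound present at a single concentration for 48 hours.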 The source made the active and inactive calls. Rule for the calls: active = growth percent below 10; inactive = the rest.

Columns and labels:
Assay in all cases: NCI-60 one-dose screen, 48 h (100 = growth as untreated, 0 = no growth, -100 = all killed)
Details in all cases: 10 µM unless noted
HCT-15 colon = tested on: HCT-15 colon
HT29 colon = tested on: HT29 colon
SNB-75 CNS = tested on: SNB-75 CNS
SNB-19 CNS = tested on: SNB-19 CNS
U251 CNS = tested on: U251 CNS
PC-3 prostate = tested on: PC-3 prostate
SK-MEL-5 melanoma = tested on: SK-MEL-5 melanoma
UACC-62 melanoma = tested on: UACC-62 melanoma
LOX IMVI melanoma = tested on: LOX IMVI melanoma
SK-MEL-28 melanoma = tested on: SK-MEL-28 melanoma

Measured: growth

c1cnc2[nH]cc(-c3csc(-c4cn(CCCCN5CCOCC5)c5ccccc45)n3)c2c1
active: HCT-15 colon 5.17% | HT29 colon -44.6% | SK-MEL-28 melanoma -71.1%
inactive: SNB-75 CNS 35.4% | SNB-19 CNS 57.5% | U251 CNS 20% | PC-3 prostate 25.9% | SK-MEL-5 melanoma 51.2% | UACC-62 melanoma 68.9% | LOX IMVI melanoma 20.8%

Cc1sc2c(c1C)C(c1ccc(Cl)cc1)=N[C@@H](CC(=O)OC(C)(C)C)c1nnc(C)n1-2
inactive: HCT-15 colon 12.9% | HT29 colon 18% | SNB-75 CNS 18.6% | SNB-19 CNS 45.4% | U251 CNS 52.4% | PC-3 prostate 53.3% | SK-MEL-5 melanoma 21.1% | UACC-62 melanoma 26.9% | SK-MEL-28 melanoma 38.4%
active: LOX IMVI melanoma 7.81%

CCOC(=O)C(Cc1ccc(N(CCCl)CCCl)cc1)NC(=O)C(CC(C)C)NC(C)=O (stereo not given)
active: HT29 colon 8.7% | LOX IMVI melanoma -15.6% | SK-MEL-28 melanoma 6.21%
inactive: HCT-15 colon 35% | SNB-75 CNS 41.6% | SNB-19 CNS 57.6% | U251 CNS 25.5% | PC-3 prostate 60.9% | SK-MEL-5 melanoma 60.8% | UACC-62 melanoma 13.1%

O=C1CCC2(O)[C@@H]3Cc4ccc(O)c5c4[C@]2(CCN3Cc2ccoc2)C1O5 (stereo not given in full)
inactive: HCT-15 colon 100% | HT29 colon 102% | SNB-75 CNS 85.1% | SNB-19 CNS 101% | U251 CNS 101% | PC-3 prostate 44.2% | SK-MEL-5 melanoma 100% | UACC-62 melanoma 109% | LOX IMVI melanoma 92.2% | SK-MEL-28 melanoma 115%

COc1ccc(/C=C\c2cc(OC)c(OC)c(OC)c2)cc1OCC(=O)Nc1nc2ccc(F)cc2s1
active: SK-MEL-5 melanoma -0.28%
inactive: HCT-15 colon 45% | HT29 colon 39.9% | SNB-75 CNS 15.6% | SNB-19 CNS 72.6% | U251 CNS 21.2% | PC-3 prostate 40.4% | UACC-62 melanoma 32.4% | LOX IMVI melanoma 19.1% | SK-MEL-28 melanoma 69.5%

Fc1c[c-]c(-c2ccccn2)c(F)c1.[CH3-].[Pt+2].c1ccc([PH+](c2ccccc2)c2ccccn2)cc1
inactive: SNB-19 CNS 26% | PC-3 prostate 15.4%
active: HCT-15 colon -36.7% | HT29 colon -13% | SNB-75 CNS -5.13% | U251 CNS 6.42% | SK-MEL-5 melanoma -75.3% | UACC-62 melanoma -30.5% | LOX IMVI melanoma -95.3% | SK-MEL-28 melanoma -21.9%

COc1ccc(N(CC(=O)NCCC[Te]c2ccccc2)C(=O)CCSC2=C(C)C(=O)c3ccccc3C2=O)cc1
active: HCT-15 colon -15.7% | HT29 colon 1.86% | SNB-19 CNS -12.4% | U251 CNS -42.7% | PC-3 prostate 0.627% | SK-MEL-5 melanoma -96.7% | UACC-62 melanoma -25.4% | LOX IMVI melanoma -50.1% | SK-MEL-28 melanoma -18.1%
inactive: SNB-75 CNS 13.2%

COC(=O)[C@@H](C)C[C@H](Cc1ccccc1)NC(=O)c1nc([C@@H](C[C@H](C(C)C)N(C)C(=O)[C@@H](NC(=O)[C@H]2CCCCN2C)C(C)C)OC(C)=O)sc1C
active: HT29 colon 4.71% | SK-MEL-5 melanoma -39.2%
inactive: HCT-15 colon 12.9% | SNB-75 CNS 12.7% | SNB-19 CNS 24.3% | U251 CNS 14.6% | PC-3 prostate 28.9% | UACC-62 melanoma 30.2% | LOX IMVI melanoma 12.4% | SK-MEL-28 melanoma 66.1%

CCOC(=O)[C@@H](C)C[C@H](Cc1ccccc1)NC(=O)c1csc([C@@H](C[C@H](C(C)C)N(C)C(=O)CNC(=O)[C@H]2CCCCN2C)OC(C)=O)n1
active: HT29 colon 4.5% | SNB-75 CNS -13.4%
inactive: HCT-15 colon 12.8% | SNB-19 CNS 17.4% | U251 CNS 18.7% | PC-3 prostate 22.7% | SK-MEL-5 melanoma 13.5% | UACC-62 melanoma 29.8% | LOX IMVI melanoma 34.3% | SK-MEL-28 melanoma 57.1%

CCC(O)(CN)c1ccccc1 (stereo not given)
inactive: HCT-15 colon 103% | HT29 colon 95.6% | SNB-75 CNS 93.5% | SNB-19 CNS 106% | U251 CNS 93.6% | PC-3 prostate 87.5% | SK-MEL-5 melanoma 98.9% | UACC-62 melanoma 100% | LOX IMVI melanoma 105% | SK-MEL-28 melanoma 115%

ClCCN(CCCl)c1ccc(/C=N/Nc2ncnc3nc[nH]c23)cc1
inactive: HCT-15 colon 95% | HT29 colon 77.5% | SNB-75 CNS 72.7% | SNB-19 CNS 82% | U251 CNS 67.6% | PC-3 prostate 232% | SK-MEL-5 melanoma 75% | UACC-62 melanoma 74% | LOX IMVI melanoma 65.8% | SK-MEL-28 melanoma 117%

O=P(N1CC1)(N1CC1)N1CCc2ccccc21
inactive: HCT-15 colon 115% | HT29 colon 104% | SNB-75 CNS 91.1% | SNB-19 CNS 102% | U251 CNS 95.5% | PC-3 prostate 88.6% | SK-MEL-5 melanoma 109% | UACC-62 melanoma 92.8% | LOX IMVI melanoma 93.3% | SK-MEL-28 melanoma 115%

ClCCN(CCCl)c1ccc(/C=N\N=C\c2ccc(N(CCCl)CCCl)cc2)cc1
inactive: HCT-15 colon 37.3% | HT29 colon 39.3% | SNB-75 CNS 72.1% | SNB-19 CNS 69.2% | U251 CNS 47.4% | PC-3 prostate 34.3% | SK-MEL-5 melanoma 49.7% | UACC-62 melanoma 24.5% | LOX IMVI melanoma 10.7% | SK-MEL-28 melanoma 61.3%

COC(=O)N[C@H]1CCc2c(Br)c(OC)c(OC)c(OC)c2-c2ccc(SC)c(=O)cc21
active: HCT-15 colon 7.69% | SK-MEL-5 melanoma -44.6%
inactive: HT29 colon 12% | SNB-75 CNS 29.1% | SNB-19 CNS 28.2% | U251 CNS 21.4% | PC-3 prostate 21.7% | UACC-62 melanoma 38.6% | LOX IMVI melanoma 12.1% | SK-MEL-28 melanoma 66.9%

COc1cccc2c1c(C(=O)c1ccco1)cn2Cc1ccc(F)cc1
inactive: HCT-15 colon 103% | HT29 colon 118% | SNB-75 CNS 121% | SNB-19 CNS 119% | U251 CNS 112% | PC-3 prostate 105% | SK-MEL-5 melanoma 96.3% | UACC-62 melanoma 78.3% | LOX IMVI melanoma 109% | SK-MEL-28 melanoma 123%

N#CCCNc1ccccc1
inactive: HCT-15 colon 111% | HT29 colon 108% | SNB-75 CNS 88.6% | SNB-19 CNS 116% | U251 CNS 103% | PC-3 prostate 96.9% | SK-MEL-5 melanoma 107% | UACC-62 melanoma 117% | LOX IMVI melanoma 106% | SK-MEL-28 melanoma 99.8%

COC(=O)[C@@H](C)C[C@H](Cc1ccccc1)NC(=O)c1csc([C@@H](C[C@H](C(C)C)N(C)C(=O)[C@@H](NC(=O)[C@H]2CCCN2C)C2CC2)OC(C)=O)n1
inactive: HCT-15 colon 18.3% | SNB-75 CNS 28.9% | SNB-19 CNS 75.6% | UACC-62 melanoma 41.2% | LOX IMVI melanoma 15% | SK-MEL-28 melanoma 56.4%
active: HT29 colon 6.25% | U251 CNS 8.67% | PC-3 prostate 8.37% | SK-MEL-5 melanoma -52.1%

CC[C@H](C)[C@H](NC(=O)c1ccccn1)C(=O)N(C)[C@H](C[C@@H](OC(C)=O)c1nc(C(=O)N[C@@H](Cc2ccccc2)C[C@H](C)C(=O)OC)cs1)C(C)C
inactive: HCT-15 colon 13.5% | SNB-19 CNS 52.4% | U251 CNS 16.1% | PC-3 prostate 24.5% | UACC-62 melanoma 13.1% | LOX IMVI melanoma 29.1% | SK-MEL-28 melanoma 53.2%
active: HT29 colon 2.48% | SNB-75 CNS 5.57% | SK-MEL-5 melanoma -22.6%

CC(=O)O[C@H]1CC[C@]2(C)[C@H]3CC[C@]4(C)[C@@H](OC(C)=O)CC[C@H]4[C@@H]3[C@@H](C)[C@]2(O)C1
inactive: HCT-15 colon 108% | HT29 colon 106% | SNB-75 CNS 92.5% | SNB-19 CNS 111% | U251 CNS 111% | PC-3 prostate 89.6% | SK-MEL-5 melanoma 106% | UACC-62 melanoma 98.4% | LOX IMVI melanoma 96.8% | SK-MEL-28 melanoma 117%

C=CCc1cc2c(cc1OCC)OCO2
inactive: HCT-15 colon 96.5% | HT29 colon 87.7% | SNB-75 CNS 106% | SNB-19 CNS 99.7% | U251 CNS 107% | PC-3 prostate 80.8% | SK-MEL-5 melanoma 103% | UACC-62 melanoma 108% | LOX IMVI melanoma 94.2% | SK-MEL-28 melanoma 102%

C[N+](C)(C)Cc1cc(Cl)ccc1O
inactive: HCT-15 colon 91.8% | HT29 colon 97.5% | SNB-75 CNS 99.3% | SNB-19 CNS 118% | U251 CNS 98.7% | PC-3 prostate 99.8% | SK-MEL-5 melanoma 93.1% | UACC-62 melanoma 102% | LOX IMVI melanoma 99% | SK-MEL-28 melanoma 102%

Cc1cc(C)c(CBr)c(C)c1
inactive: HCT-15 colon 108% | HT29 colon 100% | SNB-75 CNS 106% | SNB-19 CNS 110% | U251 CNS 95.3% | PC-3 prostate 94% | SK-MEL-5 melanoma 97.7% | UACC-62 melanoma 102% | LOX IMVI melanoma 101% | SK-MEL-28 melanoma 106%

O=[N+]([O-])c1c(Br)sc(Br)c1[N+](=O)[O-]
inactive: SNB-75 CNS 63.1% | SNB-19 CNS 76% | PC-3 prostate 67.5% | SK-MEL-5 melanoma 51.4% | SK-MEL-28 melanoma 57.3%
active: HCT-15 colon -13.9% | HT29 colon -58% | U251 CNS -31% | UACC-62 melanoma -1.09% | LOX IMVI melanoma -65.3%

Nc1ccc(Cl)cc1
inactive: HCT-15 colon 100% | HT29 colon 97.5% | SNB-75 CNS 88.3% | SNB-19 CNS 103% | U251 CNS 96.9% | PC-3 prostate 86% | SK-MEL-5 melanoma 99.7% | UACC-62 melanoma 101% | LOX IMVI melanoma 92.8% | SK-MEL-28 melanoma 109%

O=[N+]([O-])CC(c1ccccc1Cl)c1c(-c2ccccc2)[nH]c2ccccc12 (stereo not given)
active: HT29 colon 8.38% | SNB-75 CNS 6.44%
inactive: HCT-15 colon 22.8% | SNB-19 CNS 45.4% | U251 CNS 34.8% | PC-3 prostate 31.6% | SK-MEL-5 melanoma 28.4% | UACC-62 melanoma 30.7% | LOX IMVI melanoma 33.4% | SK-MEL-28 melanoma 61.4%

O=C1C(Cl)=C(N2CCOCC2)C(=O)c2ccccc21
inactive: HCT-15 colon 71.5% | HT29 colon 116% | SNB-75 CNS 102% | SNB-19 CNS 116% | U251 CNS 67% | PC-3 prostate 71.9% | SK-MEL-5 melanoma 92% | UACC-62 melanoma 105% | LOX IMVI melanoma 76.7% | SK-MEL-28 melanoma 118%
